The values that follow come from PubChem BioAssay AID504697 (The Scripps Research Institute Molecular Screening Center, 2011).

SMILES strings stand for the structures. A number with no mark means an inactive call. Active and inactive are the calls of the source.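 The calls were made as follows: active = EC50 at or below 10 µM; inactive = EC50 above 10 µM.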

A short description of this assay: compound autofluorescence in calcium buffer – biochemical, fluorescence, no RTF in test wells, artefact control for cardiac thin filament activator project, dose response (AID 504697).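 Also: emission near 535 nm under roughly 485 nm excitation as for IANBD.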 Conditions: compound-only fluorescence in RTF assay buffer with Ca2+ (no RTF in test wells), artifact counterscreen. Background: Counterscreens check selectivity or assay interference.

Usually EC50 stands for the concentration giving half of the maximal effect.

Regarding `CCN1C(=O)/C(=C/N2CCc3ccccc32)SC1=S`, the EC50 is 10.1 µM.

As to `COc1cc(OC)c(C(=O)OC(C)C(=O)Nc2cccc(C(F)(F)F)c2)cc1OC` (configuration not stated), the EC50 is greater than 71.5 µM.

Take `CN(C)NC(=O)c1ccc([N+](=O)[O-])s1`: the EC50 was greater than 71.4 µM.

Turning to `O=C(NCc1nnc(SCC(=O)N2CCCCCC2)o1)c1ccco1`, the EC50 was greater than 71.5 µM.

For the compound `C=CCOc1ccc(Br)cc1CNCC`, the EC50 is greater than 71.6 µM.

For the compound `CNC(=O)N(O)C1N(C)C(=O)N(CC(=O)OC)C1(C)C` (configuration not stated), the EC50 was greater than 71.5 µM.

Take `N#C/C(=C\c1ccc(-c2ccc(F)cc2)o1)C(=O)Nc1nc(-c2cccs2)cs1`: the EC50 was greater than 71.5 µM.

In the case of `CCOc1cc(/C=C2\N=C(SC(C)C(N)=O)N(c3ccc(OC(F)F)cc3)C2=O)ccc1O` (configuration not stated), the EC50 was 23.3 µM.

In the case of `Cc1cc(/C=C2\SC(=S)N(Cc3ccco3)C2=O)c(C)n1-c1cccnc1`, the EC50 was 12 µM.

Take `Cn1cc(/C=C2\SC(=S)N(NC(=O)c3ccccc3)C2=O)c2ccccc21`: the EC50 was 9.01 µM (active).

For the compound `O=C(Nc1ccc(Cl)cn1)C1COc2ccccc2O1` (configuration not stated), the EC50 was greater than 71.5 µM.

With `CC(=O)N(C)c1ccc(C(O)(C(F)(F)F)C(F)(F)F)cc1`, the EC50 was greater than 71.5 µM.

On to `CC(=O)Nc1ccc(N=Cc2nc(-c3ccc(C)cc3)oc2O)cc1`, for which the EC50 is 20 µM.

In the case of `COc1ccc2nc(-c3ccccn3)[nH]c2c1`, the EC50 was greater than 71.5 µM.

For `COCCn1c(=O)c2ccccc2c2ccccc2c1=O`, the EC50 is greater than 71.5 µM.

Take `COC(=O)C1=C(C)NC(=O)/C1=C\N(C)C`: the EC50 was greater than 71.5 µM.

As to `Cc1c(O)c2c3c(cccc3c1O)C(=O)N(c1ccccc1)C2=O`, the EC50 is 13.9 µM.

On to `CC(C)Sc1nc2ccc(Br)cc2[nH]1`, for which the EC50 is greater than 71.4 µM.

For `Cc1cccc(/C=N/n2c(-c3ccncc3)n[nH]c2=S)c1`, the EC50 was greater than 71.5 µM.

Turning to `NC(=O)C1CCN(C(=O)c2ccc(-c3ccccc3)cc2)CC1`, the EC50 was greater than 71.6 µM.

For `CC1=CC(=C(C#N)C#N)C=C(C)N1Cc1ccc(Cl)cc1`, the EC50 was greater than 71.5 µM.

As to `CC(/C=N/Nc1ccc2nncn2n1)=C\c1ccccc1`, the EC50 is greater than 71.5 µM.

Consider `CC(=O)Nc1ccc2cc3ccc(NC(C)=O)cc3nc2c1`, for which the EC50 is greater than 71.5 µM.

With `CN1c2ccccc2C(O)=C(C(=S)Nc2ccc(F)c(Cl)c2)S1(=O)=O`, the EC50 was greater than 71.5 µM.

Regarding `CCN1/C(=C/c2ccc3cc(C)ccc3[n+]2CC)Sc2ccccc21`, the EC50 is greater than 71.4 µM.

For the compound `N=C1c2ccccc2CN1c1ccc(S(=O)(=O)N2CCCCC2)cc1`, the EC50 is greater than 71.5 µM.

Turning to `CC(=O)Oc1ccc(N2C(=O)C3C(C2=O)C(C(=O)c2ccc(Cl)cc2)N2CCCC32)cc1` (configuration not stated), the EC50 was 58.7 µM.

As for `COC(=O)c1sc(N2C(=O)C(O)=C(C(=O)c3ccc(C)o3)C2c2ccc(F)cc2)nc1C` (configuration not stated), the EC50 is greater than 71.4 µM.

As for `O=C(CO/N=C/c1ccccc1OC(F)F)NCc1cccs1`, the EC50 is greater than 71.5 µM.

On to `Cc1cccn2c(=O)c(/C=C3\SC(=S)N(CC(C)C)C3=O)c(NCCCOC(C)C)nc12`, for which the EC50 was 0.988 µM (active).

As to `CNC(=S)N1N=C(c2ccc(Br)cc2)CC1c1ccc(N(C)C)cc1` (configuration not stated), the EC50 is 51.4 µM.

On to `Cc1sc(NC(=O)CSc2nnc(C(C)C)n2C)c(C#N)c1C`, for which the EC50 is greater than 71.5 µM.

In the case of `Oc1ccc2ccc3cccc[n+]3c2c1`, the EC50 was 2.46 µM (active).

For the compound `CC1(C)CC(=O)C(C=Nc2cc(C(=O)c3ccccc3)ccc2N)=C(O)C1`, the EC50 was greater than 71.5 µM.

Turning to `O=C(C1=C(O)C(=O)N(CCN2CCOCC2)C1c1ccc([N+](=O)[O-])cc1)c1cccs1` (configuration not stated), the EC50 was greater than 71.4 µM.

As for `CCN(CC)C(=S)SCC(=O)c1c(C)[nH]c2ccccc12`, the EC50 was greater than 71.5 µM.

For the compound `O=C1c2ccsc2SCCN1Cc1ccc(F)cc1`, the EC50 is greater than 71.5 µM.

Regarding `C=CCN1C(=O)c2ccccc2NC1c1cc(Br)cs1` (configuration not stated), the EC50 was greater than 71.5 µM.

As for `Cc1ccc(S(=O)(=O)NCCCCCC(=O)Nc2ccccc2C)cc1`, the EC50 is greater than 71.5 µM.

`O=C(Nc1ccccc1-c1ccccc1)c1ccc(Cl)c([N+](=O)[O-])c1`: the EC50 was greater than 71.5 µM.

For `COc1cc(-c2c(-c3ccc4c(c3)OCO4)noc2C)ccc1F`, the EC50 is greater than 71.4 µM.

On to `COc1ccc(/C=C2/SC(c3ccc(C)cc3)=NC2=O)cc1OC`, for which the EC50 was 1.43 µM (active).
